Measured values published in the supplement of paper PMC4380459.

These molecules were tested on tubulin (bovine brain) (assay: tubulin polymerization end-point dOD, fold change relative to DMSO vehicle; higher = more polymerization (stabilization)). Settings: 50 µM; 60 min; 37 °C.
Experimental: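 In-vitro tubulin polymerization assay (Cytoskeleton HTS kit) with 4 mg/ml bovine brain tubulin in G-PEM buffer and compound at 50 uM (0.5% DMSO). Turbidity was read at 340 nm every minute for 1 h at 37 C. The end-point change in OD (dOD) was converted to % fold change relative to the DMSO vehicle (0%), and runs were scaled using DMSO and Taxol controls. The paper calls >20% an effect, 20-40% weak and >40% strong; positive values mean stabilization, negative values destabilization. Scale: negative = destabilization.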

| SMILES | tubulin polymerization end-point dOD |
| --- | --- |
| O=C(NC1=NCCS1)c1sc2cccc(F)c2c1COc1ccccc1 | 34.2% |
| Cc1cc2nc(-c3ccc(SCC#N)nc3)[nH]c2cc1C | 51.8% |
| CCc1ccc2nc(SCC(=O)Nc3ccccc3N3CCOCC3)c(C#N)cc2c1 | -7.7% |
| O=C(Nc1ncc(Cc2ccc(Cl)cc2)s1)c1cccnc1 | 7.93% |
| Cc1ccc(NC(=S)N(Cc2cc3ccc(C)cc3[nH]c2=O)CC2CCCO2)cc1 (stereo not given) | 97.9% |
| Cc1ccc(C(=O)Nc2ncc(Cc3ccccc3Br)s2)cn1 | -35.9% |
| CCc1ccccc1NC(=S)N(CCCO)Cc1cc2cc(C)cc(C)c2[nH]c1=O | -51.6% |
| COc1ccc(OC)c(NC(=O)CSc2nc3cc4c(cc3cc2C)CCC4)c1 | 20.5% |
| COc1ccc(C2=NOC(=O)/C2=N/Nc2ccc(Cl)cc2)cc1 | 19% |
| CC(=O)c1c(C)oc2c1cc(NS(=O)(=O)c1ccc(C)cc1)c1ccccc12 | -58.9% |
| C=CCOc1ccccc1NC(=O)c1cc(-c2c(C)nn(C)c2C)n[nH]1 | -31.9% |
| COc1ccc(/C(C)=N/Nc2cc[nH+]c3cc(Cl)ccc23)cc1OC | 3.81% |
| COc1ccc2cc(CNc3ncnc4[nH]ncc34)ccc2c1 | -12.6% |
| COc1ccc2cc(CN(Cc3ccco3)C(=O)Nc3ccccc3OC)c(=O)[nH]c2c1 | 43.9% |
| Cc1ccc(-c2csc3ncn(CC4CCCCO4)c(=O)c23)cc1 (stereo not given) | -190% |
| Cc1cc2c(cc(C(=O)OCC(=O)NCc3ccco3)n2C)s1 | 39.4% |
| CCCn1c(NC(=O)C2CC(=O)N(c3ccc4c(c3)OCCO4)C2)nc2ccccc21 (stereo not given) | -4.32% |
| CCc1ccc2nc(SCC(=O)Nc3ccccc3C)c(C)cc2c1 | -20.5% |
| COc1ccccc1-n1c(SCC(=O)Nc2nccs2)nnc1-c1cccnc1 | 5.05% |
| Cc1ccc2nc(NC(=O)c3cc(Br)c[nH]3)sc2c1 | -51.9% |

| SMILES | tubulin polymerization end-point dOD |
| --- | --- |
| Cc1ccc(/C=N/NC(=O)c2c(C)nc3ccc(Cl)cn23)cc1 | -21.2% |
| Cc1cc2cc3c(cc2nc1SCC(=O)Nc1ccccc1Br)OCO3 | -1.3% |
| CCc1ccc2nc(SCC(=O)Nc3ccccc3OC)c(C#N)cc2c1 | -25% |
| COc1cc(-c2onc3ccc(Cl)cc23)cc(OC)c1OC | 95.2% |
| Cc1cc2cc3c(cc2nc1SCC(=O)NC(C)(C)C)CCC3 | 63.4% |
| COc1ccc(NC(=O)CSc2nc3cc4c(cc3cc2C#N)OCO4)c(OC)c1 | 23.6% |
| CC1Oc2nc3ccccc3cc2CN(Cc2ccc(F)cc2)C1=O (stereo not given) | 3.19% |
| COc1ccc(Cl)cc1NC(=O)C1CCCN1C(=O)Nc1ccccc1OC (stereo not given) | -2.01% |
| Cc1cccc(Cc2cnc(NC(=O)c3ccc(Br)cc3)s2)c1 | -17.2% |
| N#Cc1ccc(Cc2cnc(NC(=O)c3ccc4ncsc4c3)s2)cc1 | -40.1% |
| CCc1nnc(NC(=O)CSc2cc(C)c3cc(C)cc(C)c3n2)s1 | 19.7% |
| CSc1ncc(C(=O)Nc2ccc(Oc3ccc4c(c3)OCO4)cc2)cn1 | -8.44% |
| COc1ccccc1-n1c(SCC(=O)Nc2nc(C)cs2)nnc1-c1cccnc1 | -51% |
| O=C(Nc1ncc(Cc2ccccc2)s1)c1sc2ccccc2c1Cl | -14.2% |
| COc1cccc(N2CCN(C(=O)c3cn(-c4ccccc4)nc3-c3cccnc3)CC2)c1 | -111% |
| Cc1ccc(C(=O)Nc2nc3ccc(Oc4ccccc4)cc3s2)cn1 | 15.6% |
| COc1ccc(/C=N/NC(=O)c2cccc(F)c2)cc1I | 10.5% |
| COc1ccc(CNc2c(-c3ccccc3O)nc3cnccn23)cc1 | 0.31% |
| COc1ccccc1NC(=O)CSc1nnc(-c2cc(OC)c(OC)c(OC)c2)n1C | -33.1% |
| O=C(Nc1ncc(Cc2ccccc2)s1)c1cc(Br)c[nH]1 | 2.89% |
